The source of these data is PubChem BioAssay (Tox21).

Several values for one entry are separate records, joined by “and”; a condition that tells them apart may be missing. Equal entries are not always repeated. A number with no mark means an inactive call. Results filed as inconclusive are left out. Activity calls are given as the source filed them. Unless noted, calls come from the whole dose curve; as a rule, active = well fitted curve in the direction sought with a large enough effect in the repeat runs; inconclusive = weak or mixed curves; inactive = no such curve, though single readings can be large; an effect the other way counts as inactive or inconclusive.

Test [1] in a line: qHTS assay to identify small molecule agonists of the hypoxia (HIF-1) signaling pathway - cell viability counter screen (AID 1224844; calls by dose curve; note: nearly all actives have a fitted effect of over 50% in size). The procedure, abridged: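 Tox21 10K compounds were added to HRE-bla ME-180 cells (0.5% dialyzed FBS) and incubated 17 hrs at 37C; ATP-based CellTiter-Glo luminescence then reported cell viability in the same wells.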
Test [2] can be described thus: qHTS assay to identify small molecule agonists of H2AX (AID 1224845; active = well fitted activation curve with a large enough effect in the signal ratio in the repeat runs, not every such curve was filed as active; the % refers to the signal ratio). A digest of the protocol:
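Wild-type CHO-K1 cells plated overnight, then exposed 3 hr at 37C to compounds at 15 concentrations (0.76% DMSO). Lysed, then HTRF anti-pH2AX(S139)-cryptate/anti-H2AX-d2 detection after 24 hr at room temperature; emissions 665 and 620 nm.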

The nature of test [3]: qHTS assay to identify small molecule agonists of the hypoxia (HIF-1) signaling pathway (AID 1224846; active = well fitted activation curve with a large enough effect in the signal ratio in the repeat runs, not every such curve was filed as active; the % refers to the signal ratio). The procedure, abridged:
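Steps: seed ME-180 HRE-bla cells (2,000/well, 0.5% dialyzed FBS); incubate 5 hrs at 37C; pin-transfer compounds or DMSO; incubate 17 hrs; add LiveBLAzer B/G substrate CCF4-AM; measure reporter activation by FRET.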
In general terms: In qHTS, concentration-response curves come from the screen itself.

The nature of test [4]: qHTS assay to identify small molecule agonists of H2AX - cell viability counter screen (AID 1224847; calls by dose curve; note: top concentration of the series differs between compounds; nearly all actives have a fitted effect of over 30% in size). A digest of the protocol: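 Cytotoxicity counter screen in wild-type CHO-K1 cells: a 3 hr compound treatment at 37C across 15 concentrations, followed by CellTiter-Glo luminescence to gauge viable cells.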
A short description of test [5]: qHTS RealTime-Glo MT Cell Viability Assay in HepG2 cells - 24 hour (AID 1224867). Note: nearly all actives have a fitted effect of over 50% in size. The procedure, abridged:
(§1)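 HepG2 cells were seeded at 600 cells/well together with NanoLuc luciferase and a cell-permeant prosubstrate, preincubated 5 h at 37 C/5% CO2, then pin-dosed with compounds in DMSO. Nonlytic luminescence from viable cells was read at each time point.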

The nature of test [6]: qHTS RealTime-Glo MT Cell Viability Assay in HEK293 cells - 32 hour (AID 1224868). Note: nearly all actives have a fitted effect of over 50% in size. Note: potency is the fitted concentration of half-maximal effect. The procedure, abridged:
(§2)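 HEK293 cells were seeded at 600 cells/well together with NanoLuc luciferase and cell-permeant prosubstrate, preincubated 5 h at 37 C/5% CO2, then given compound in DMSO by pintool. Luminescence from viable-cell prosubstrate reduction was read repeatedly over 40 h.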

Test [7] can be described thus: A CellTox Green Cytotoxicity Assay to monitor cytotoxicity in HEK293 cells - 0 hour (AID 1224869). Note: nearly all actives have a fitted effect of over 50% in size. The procedure, abridged: (§3)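 Cytotoxicity was tracked continuously in HEK293 cells by a DNA-binding dye excluded from viable cells. Compounds were transferred in DMSO 5 h after seeding; fluorescence was recorded at intervals up to 40 h.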
The nature of test [8]: qHTS RealTime-Glo MT Cell Viability Assay in HepG2 cells - 40 hour (AID 1224870). Note: nearly all actives have a fitted effect of over 50% in size. The procedure, abridged: (§4)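 HepG2 cells mixed with RealTime-Glo MT reagents (NanoLuc plus cell-permeant prosubstrate) were seeded at 600 cells/well, incubated 5 h at 37 C/5% CO2, then pinned with compounds in DMSO; nonlytic luminescence tracked viability during 40 h treatment.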
The nature of test [9]: A CellTox Green Cytotoxicity Assay to monitor cytotoxicity in HEK293 cells - 40 hour (AID 1224871). Note: nearly all actives have a fitted effect of over 45% in size. A digest of the protocol:
as §3

Test [10] is described as follows: qHTS RealTime-Glo MT Cell Viability Assay in HEK293 cells - 16 hour (AID 1224872). Note: nearly all actives have a fitted effect of over 50% in size. Note: potency is the fitted concentration of half-maximal effect. The procedure, abridged: as §2
Test [11] can be described thus: qHTS RealTime-Glo MT Cell Viability Assay in HepG2 cells - 8 hour (AID 1224873). Note: nearly all actives have a fitted effect of over 55% in size. A digest of the protocol: as §4
A short description of test [12]: qHTS RealTime-Glo MT Cell Viability Assay in HEK293 cells - 40 hour (AID 1224874). Note: nearly all actives have a fitted effect of over 50% in size. Note: potency is the fitted concentration of half-maximal effect. To be noted: RealTime-Glo luminescence; max response: stronger effect = lower value. The procedure, abridged: (§5)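 Nonlytic bioluminescent viability monitoring. HEK293 at 600 cells/well with reagent; 5 h settle; compound transfer by pintool; plates held at 37 C and read at set time points.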
Test [13] can be described thus: A CellTox Green Cytotoxicity Assay to monitor cytotoxicity in HEK293 cells - 24 hour (AID 1224875). Note: nearly all actives have a fitted effect of over 45% in size. A digest of the protocol: as §3
Test [14] is described as follows: A CellTox Green Cytotoxicity Assay to monitor cytotoxicity in HepG2 cells - 16 hour (AID 1224876). Note: nearly all actives have a fitted effect of over 45% in size. The procedure, abridged: (§6)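 Real-time, homogeneous cytotoxicity readout: dead-cell DNA staining by CellTox Green in HepG2 monolayers, fluorescence measured at timed intervals up to 40 h of continuous compound exposure.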
Test [15] in a line: qHTS RealTime-Glo MT Cell Viability Assay in HepG2 cells - 32 hour (AID 1224877). Note: nearly all actives have a fitted effect of over 55% in size. A digest of the protocol: as §1
Test [16] is described as follows: A CellTox Green Cytotoxicity Assay to monitor cytotoxicity in HepG2 cells - 24 hour (AID 1224878). Note: nearly all actives have a fitted effect of over 45% in size. The procedure, abridged:
as §6

Test [17] can be described thus: A CellTox Green Cytotoxicity Assay to monitor cytotoxicity in HepG2 cells - 40 hour (AID 1224879). Note: nearly all actives have a fitted effect of over 40% in size. The procedure, abridged:
as §6

Test [18] is described as follows: qHTS RealTime-Glo MT Cell Viability Assay in HEK293 cells - 0 hour (AID 1224880). The procedure, abridged:
as §5

Test [19] in a line: qHTS assay to identify small molecule antagonists of the estrogen related receptor (ERR) signaling pathway from Tox21 library (AID 1224848). Note: nearly all actives have a fitted effect of over 50% in size. The procedure, abridged: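 Screening used an ERR reporter line supplied by NTP, exposed for 18 h at 37 C to library compounds delivered in DMSO. Signal was luciferase luminescence developed with ONE-Glo at room temperature for 30 min.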

The nature of test [20]: qHTS assay to identify small molecule agonists of the estrogen related receptor (ERR) signaling pathway from Tox21 library (AID 1224849; calls by dose curve; note: nearly all actives have a fitted effect of over 15% in size). Particulars: ERR reporter cell line, ONE-Glo luciferase, 18 h. A digest of the protocol:
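Agonist signal is luciferase luminescence from an ERR reporter cell line treated 18 h at 37 C with DMSO-dissolved compounds, read 30 min after ONE-Glo addition at room temperature.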
% is set by controls: 0 for no effect and ±100 for the full control effect.

Consider `Cc1ccc(C)c(S(=O)(=O)O)c1`, for which the Potency entry in test [1], in test [2], in test [4], in [5], in test [6] and in test [7] was “inactive” in each case. The Potency result in [8], in test [9], in test [10], in [11], in [13] and in test [14] was “inactive” throughout. The Potency entry in test [15], in [16], in [17] and in test [18] was “inactive” throughout. The call in [3] was inactive. The max response in [12] was 6.87% and -2.89%.

`CC1(C)C(=O)N(Cl)C(=O)N1Cl`: the Potency entry in test [1], in test [2], in test [4], in test [5], in test [6] and in [7] was “inactive” throughout. The Potency entry in test [8], in test [9], in test [10], in test [11], in [13] and in test [14] was “inactive” each time. Besides, the Potency result in test [15], in test [16], in [17] and in [18] was “inactive” throughout. In addition, the compound was classed as inactive in test [3]. Moreover, the max response in [12] is 1.41% and 7.94%.

On to `CC(=O)OCCC(C)C`, for which the Potency result in [1], in test [2], in test [4], in test [19], in [5] and in [6] was “inactive” in each case. Moreover, the Potency result in [7], in test [8], in test [9], in test [10], in test [11] and in test [13] was “inactive” in each case. Besides, the Potency result in test [14], in test [15], in test [16], in test [17] and in test [18] was “inactive” in each case. In addition, the call in test [3] was inactive. Besides, the activity change, positive = activation in [20] (at 92.4 µM (top of the series)) is 1.01% and 5.99%. Further, the max response in test [12] was 3.8% and 7.54%.

For the compound `Oc1ccc(Cc2ccccc2O)cc1`, the Potency result in test [1], in test [2], in test [4], in [5], in [7] and in test [8] was “inactive” each time. The Potency result in test [9], in [11], in test [13], in [14], in [15] and in [16] was “inactive” in each case. Also, the Potency entry in [17] and in test [18] was “inactive” each time. For the same compound, the call in test [3] was inactive. Moreover, the Potency in test [6] was 19.7 µM (active); in test [10], 15.5 µM (active); in test [12], 14 µM (active) and 17.4 µM (active).

Take `COCN(COC)c1nc(N(COC)COC)nc(N(COC)COC)n1`: the Potency entry in test [1], in test [2], in test [4], in test [19], in test [5] and in [6] was “inactive” each time. Moreover, the Potency result in [7], in test [8], in [9], in test [10], in test [11] and in test [13] was “inactive” in each case. For the same compound, the Potency entry in test [14], in test [15], in test [16], in [17] and in test [18] was “inactive” in each case. In addition, the compound was called inactive in [3]. The activity change, positive = activation in test [20] (at 92.4 µM (top of the series)) was -2.4% and 4.33%. Further, in [12], the max response was -2.02% and -0.0674%.

On to `CCOC(=O)c1ccc(O)cc1`, for which the Potency entry in test [1], in test [2], in [4], in test [5], in test [6] and in [7] was “inactive” throughout. The Potency result in test [8], in test [9], in [10], in test [11], in test [13] and in test [14] was “inactive” in each case. The Potency result in test [15], in test [16], in test [17] and in test [18] was “inactive” in each case. Besides, the compound was classed as inactive in test [3]. The max response in [12] is -23.5% and -3.47%.

In the case of `C1CCCNCC1`, the Potency entry in [1], in test [2], in test [4], in [19], in test [5] and in test [6] was “inactive” each time. Also, the Potency result in test [7], in [8], in test [9], in [10], in [11] and in test [13] was “inactive” each time. Moreover, the Potency entry in test [14], in test [15], in [16], in test [17] and in [18] was “inactive” in each case. For the same compound, the result in test [3] was inactive. Further, the activity change, positive = activation in [20] (at 92.4 µM (top of the series)) is 1.64% and -2.2%. In addition, in [12], the max response is 6.44% and 0.666%.

Take `O=C(O)Cc1c[nH]c2ccccc12`: the Potency result in test [1], in test [2], in test [4], in [19], in [5] and in test [6] was “inactive” throughout. Further, the Potency entry in test [7], in [8], in test [9], in test [10], in [11] and in test [13] was “inactive” throughout. The Potency result in test [14], in [15], in test [17] and in test [18] was “inactive” each time. Further, the compound was called inactive in test [3]. The activity change, positive = activation in test [20] (at 92.4 µM (top of the series)) was 5.71% and 6.87%. In addition, the max response in test [12] was 12.4% and 16.9%.

As for `CC(=O)Nc1ccc(CC(=O)O)cc1`, the Potency result in [1], in test [2], in test [4], in test [19], in test [5] and in test [6] was “inactive” each time. Also, the Potency result in test [7], in test [8], in test [9], in test [10], in test [11] and in [13] was “inactive” throughout. The Potency entry in test [14], in test [15], in [16], in test [17] and in test [18] was “inactive” each time. In addition, the outcome in [3] was inactive. The activity change, positive = activation in test [20] (at 42.5 µM (top of the series)) was -1.58%; in test [20] (at 92.4 µM (top of the series)) it was 9.59%. The max response in test [12] was -18.8% and 1.34%.

Regarding `COC(=O)CCCCC(=O)OC`, the Potency entry in [1], in test [2], in [4], in test [5], in test [6] and in test [7] was “inactive” each time. Moreover, the Potency entry in test [8], in [9], in test [10], in test [11], in test [13] and in [14] was “inactive” each time. The Potency entry in test [15], in test [16], in test [17] and in test [18] was “inactive” each time. For the same compound, the compound was classed as inactive in test [3]. Besides, the max response in test [12] is 6.2% and 1.04%.

`CC(=O)OC/C=C(\C)CCC=C(C)C`: the Potency result in test [1], in test [2], in test [4], in test [5], in test [6] and in test [7] was “inactive” throughout. Besides, the Potency entry in test [8], in [9], in test [10], in test [11], in test [13] and in test [14] was “inactive” throughout. Besides, the Potency result in test [15], in test [16], in test [17] and in [18] was “inactive” in each case. Besides, the result in test [3] was inactive. Also, the max response in test [12] is -1.95% and 0.392%.

As to `CCCOCC(C)O` (stereo not drawn), the Potency entry in test [1], in test [2], in test [4], in [19], in [5] and in test [6] was “inactive” throughout. The Potency entry in test [7], in [8], in test [9], in test [10], in test [11] and in [13] was “inactive” each time. Further, the Potency entry in [14], in test [15], in test [16], in [17] and in test [18] was “inactive” each time. Besides, the result in [3] was inactive. Besides, in test [20] (at 92.4 µM (top of the series)), the activity change, positive = activation was 5.9% and 6.38%. The max response in test [12] was 6.7% and -0.928%.
